The source made the active and inactive calls.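 Rule for the calls: active = Inhibition of the Kir2.1 potassium channel over 30% at some tested dose, plus a fitted dose response curve; inactive = no Kir2.1 inhibition at any dose, or no curve fitted.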

Among the data in PubChem BioAssay AID540321 (Johns Hopkins Ion Channel Center, 2011) are outcome values, retold here.

The target of the test is Inward rectifier potassium channel 2 (Mus musculus) (UniProt P35561). Nature of the test: off-target blockade of inward rectifier Kir2.1 – cell-based, FluxOR thallium flux, CRC round 2, selectivity assay for KCNK9 inhibitor project, SAR follow-up (AID 540321).
Inward rectifier potassium channel 2 (Mus musculus), sequence (P35561 whole entry, looked up): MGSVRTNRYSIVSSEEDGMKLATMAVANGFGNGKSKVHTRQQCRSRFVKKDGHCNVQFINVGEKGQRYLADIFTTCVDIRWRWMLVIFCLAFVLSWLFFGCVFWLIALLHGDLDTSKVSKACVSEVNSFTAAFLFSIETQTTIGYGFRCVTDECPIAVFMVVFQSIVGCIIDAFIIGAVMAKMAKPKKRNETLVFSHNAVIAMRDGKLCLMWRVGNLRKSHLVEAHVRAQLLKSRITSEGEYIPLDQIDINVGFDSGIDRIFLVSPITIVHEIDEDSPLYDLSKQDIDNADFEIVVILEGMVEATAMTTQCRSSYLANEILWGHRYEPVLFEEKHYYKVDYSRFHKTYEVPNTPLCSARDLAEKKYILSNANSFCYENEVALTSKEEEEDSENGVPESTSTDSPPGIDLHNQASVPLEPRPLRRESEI

`CC(C1CC2CCC1C2)n1c(-c2ccco2)n[nH]c1=S` (configuration not stated): the result was inactive.

Regarding `CCOc1ccccc1NC(=O)c1cccc(NC(=O)c2ccc(Cl)cc2)c1`, the result was inactive.

Consider `Cc1cccc(C(=O)Nc2cccc(NC(=O)c3cccs3)c2)c1`, for which the outcome was inactive.

For `CN(C)c1ccc(C(=O)Nc2cccc(NC(=O)c3ccccc3)c2)cc1`, the result was inactive.

`CCOc1ccccc1C(=O)Nc1cccc(NC(=O)c2ccccc2OC)c1`: the compound was classed as inactive.

Consider `O=C(Nc1cccc(NC(=O)c2ccoc2)c1)c1ccccc1`, for which the compound was called inactive.

In the case of `CCOc1ccccc1NC(=O)c1cccc(NC(=O)c2ccc(OC)cc2)c1`, the compound was classed as inactive.

On to `O=C(Nc1cccc(NC(=O)c2cccnc2)c1)c1ccccc1`, for which the call was inactive.

On to `O=C(Nc1cccc(NC(=O)c2ccncc2)c1)c1ccccc1`, for which the call was inactive.

As for `CCOc1ccccc1NC(=O)c1cccc(NC(=O)CC2CCCC2)c1`, the outcome was inactive.

`CCOc1ccccc1C(=O)Nc1cccc(NC(=O)C2CCCC2)c1`: the compound was classed as inactive.

For `O=C(Nc1cccc(NC(=O)c2ccccc2C(F)(F)F)c1)c1ccccc1`, the outcome was inactive.

Take `COc1cccc(-c2n[nH]c(=S)n2C(C)C2CC3CCC2C3)c1` (configuration not stated): the compound was classed as inactive.

On to `O=C(Nc1cccc(NC(=O)c2cccc(Cl)c2)c1)c1ccccc1`, for which the result was inactive.

Regarding `CC(c1ccccc1)n1c(-c2ccco2)n[nH]c1=S` (configuration not stated), the compound was called inactive.

Consider `CC(C1CC2CCC1C2)n1c(C2CCOC2)n[nH]c1=S` (configuration not stated), for which the compound was called inactive.

For the compound `Cc1cccc(C(=O)Nc2cccc(NC(=O)c3ccco3)c2)c1`, the outcome was inactive.
